From PubChem BioAssay
SENP7 block: SENP7 protease inhibition | inhibition, % at 5 µM | actives 1.5% (n = 330,000) | recombinant SENP7, Z-RLRGG-aminoluciferin luminescence, 40 min | AID 434973;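 active means inhibition above about 50% at the single test dose, limit read from the data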;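 further: plate controls were DMSO with enzyme for no effect and no enzyme buffer wells for full effect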
SENP6 block: inhibitors of human SENP6 protease | Q9GZR1 | Recombinant SENP6 catalytic domain, aminoluciferin luminescence | inhibition, % at 10 µM | actives 1.8% (n = 330,000);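 active means inhibition above about 50% at the single tested dose, limit read from the data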;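 further: plate controls were DMSO wells with enzyme for no effect and DMSO wells lacking enzyme for full effect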
AHR activator: activators of human aryl hydrocarbon receptor | P35869 | AHR-responsive luciferase reporter cells, luminescence | activation, % at 5 µM | actives 2.5% (n = 320,000) | AID 2796; in the data active means activation above about 47%;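 further: 0% = vehicle wells and 100% = reference agonist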
Target sequence (P35869 whole entry, looked up): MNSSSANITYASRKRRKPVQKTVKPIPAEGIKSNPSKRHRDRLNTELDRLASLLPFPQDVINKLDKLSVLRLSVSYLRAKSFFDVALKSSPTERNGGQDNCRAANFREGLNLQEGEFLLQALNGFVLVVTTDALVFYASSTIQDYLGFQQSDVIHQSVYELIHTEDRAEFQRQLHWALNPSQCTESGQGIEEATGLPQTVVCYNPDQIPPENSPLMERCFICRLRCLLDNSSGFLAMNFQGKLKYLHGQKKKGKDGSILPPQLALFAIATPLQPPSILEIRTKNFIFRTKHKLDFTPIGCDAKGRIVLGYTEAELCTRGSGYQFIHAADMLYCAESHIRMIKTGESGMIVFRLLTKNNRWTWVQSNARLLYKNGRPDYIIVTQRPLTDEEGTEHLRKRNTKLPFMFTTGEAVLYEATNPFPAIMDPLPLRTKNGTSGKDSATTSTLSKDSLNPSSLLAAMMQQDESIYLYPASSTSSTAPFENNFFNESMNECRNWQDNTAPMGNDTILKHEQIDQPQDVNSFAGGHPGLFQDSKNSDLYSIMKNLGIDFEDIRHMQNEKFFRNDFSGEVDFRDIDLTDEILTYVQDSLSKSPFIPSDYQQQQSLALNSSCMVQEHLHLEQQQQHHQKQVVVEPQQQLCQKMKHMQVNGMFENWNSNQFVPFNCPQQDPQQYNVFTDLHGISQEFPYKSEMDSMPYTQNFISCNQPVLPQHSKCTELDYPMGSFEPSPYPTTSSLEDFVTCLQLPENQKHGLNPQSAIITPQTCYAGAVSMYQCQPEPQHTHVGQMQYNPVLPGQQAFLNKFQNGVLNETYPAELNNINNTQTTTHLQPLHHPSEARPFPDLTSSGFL
SENP8 block-1: SENP8 protease inhibition. purified SENP8, Z-RLRGG-aminoluciferin cleavage, luminescence. inhibition, % at 10 µM. actives 1.2% (n = 330,000); in the data active means inhibition above about 50%
EBI2 block: EBI2 (human) antagonism. P32249. EBI2 beta-arrestin recruitment, luminescence, 7a,25-OHC stimulated. inhibition, % at 5 µM. actives 0.81% (n = 360,000). AID 651636; in the data active means inhibition above about 38%;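 further: enzyme fragment complementation signal reports receptor beta-arrestin coupling in cells; 0% = agonist plus DMSO wells and 100% = wells without agonist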
SENP8 block-2: inhibitors of human SENP8 protease. Q96LD8. recombinant SENP8, Nedd8 substrate fluorescence. inhibition, % at 20 µM. actives 0.64% (n = 360,000). AID 602440; in the data active means inhibition mostly above about 40%, no sharp cut-off; inactive means mostly below about 27%
SENP8 conf: confirmation of human SENP8 protease inhibitors; shares compounds with SENP7 block; inhibition, % at 12.5 µM; Recombinant SENP8, Z-RLRGG-aminoluciferin luminescence, 60 min; actives 40% (n = 6,200);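 active means mean inhibition across replicates above about 50%, limit read from the data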
SENP6 confirm: confirmation of human SENP6 protease inhibitors; shares compounds with SENP7 block; recombinant SENP6, Z-RLRGG-aminoluciferin luminescence; inhibition, % at 12.5 µM; actives 58% (n = 6,200); AID 488915
SENP7 conf: human SENP7 inhibition, confirmed; shares compounds with SENP7 block; recombinant SENP7, Z-RLRGG-aminoluciferin luminescence, 40 min; inhibition, % at 12.5 µM; actives 69% (n = 6,200)
Casp3 SENP sel: caspase-3 inhibition (SENP selectivity assay). shares compounds with SENP7 block. purified caspase-3, Z-DEVD-aminoluciferin luminescence, 60 min. inhibition, % at 12.5 µM. actives 60% (n = 6,200);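 active means mean inhibition above about 50%, limit read from the data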;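 further: plate controls were enzyme with DMSO for no effect and wells without caspase-3 for full effect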
SENP luc ctr: counter-screen for SENP inhibitors: luminescence interference. Pre-incubated SENP8/Z-RLRGG-aminoluciferin, luciferase luminescence interference. shares compounds with SENP7 block. AID 488919. actives 39% (n = 6,200). inhibition, % at 12.5 µM;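 active means mean inhibition above about 50% when retested at one dose, limit read from the data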;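 further: plate controls were DMSO wells with completed reaction for no effect and substrate without enzyme for full effect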
The depositor's hits bear a star; i = inactive; x = no result shown. Sampled rows, rich in hits. Any-hit rate of the full collection: about 5%.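 How the source made its calls, unless noted: active means mean inhibition above about 50% in the one-dose retest (limit read from the data); inactive means the rest.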

SMILES	SENP7 block	SENP6 block	AHR activator	SENP8 block-1	EBI2 block	SENP8 block-2	SENP8 conf	SENP6 confirm	SENP7 conf	Casp3 SENP sel	SENP luc ctr
COc1ccc(OCCCC(=O)Nc2cc(S(=O)(=O)N3CCCCC3)ccc2OC)cc1	2	0	0	10	12	-2	x	x	x	x	x
CC(Sc1ncccn1)C(=O)Nc1ccc2c(c1)OCO2 (configuration not stated)	-8	-6	6	-7	4	-12	x	x	x	x	x
CC(C)N(C(=S)Nc1cccnc1)c1ccccc1	14	-27	2	-4	5	8	x	x	x	x	x
COC(=O)c1cc(NC(=O)c2cccc([N+](=O)[O-])c2C)ccc1Cl	-4	-8	1	4	10	10	x	x	x	x	x
COc1cc(C(c2c(C(=O)O)[nH]c3ccccc23)c2c(C(=O)O)[nH]c3ccccc23)ccc1OCc1ccccc1	-11	6	16	2	8	3	x	x	x	x	x
Cc1c(C(=O)Nc2cccc([N+](=O)[O-])c2)csc1-c1ccccc1	97*	72*	-11	2	22	25	32	27	45	76*	52*
c1ccc(N=Nc2ccc3cccccc2-3)cc1	68*	54*	41	45	-1	24	56*	68*	86*	34	49
COc1ccc(CNC(=O)C/C(C)=N/NC(=O)COc2ccc(Br)cc2)cc1	1	0	13	1	26	13	x	x	x	x	x
CCCN1C=CC(=C/C=C(\C#N)C(=O)OCC)C=C1	-20	-14	5	-13	x	x	x	x	x	x	x
CC(=Nc1ccc(O)cc1)c1sc2ccccc2c1O	79*	89*	10	75*	22	16	80*	80*	96*	68*	81*
Cc1ccccc1Nc1cc2ccccc2c(=O)[nH]1	95*	91*	27	97*	0	1	92*	98*	95*	96*	14
Oc1ccc(Br)cc1CNc1cccc2cccnc12	70*	78*	33	80*	-5	-8	9	29	7	2	1
O=C1c2ccccc2C(=O)C12OC2c1cccc2ccccc12 (configuration not stated)	0	87*	4	53*	0	93*	72*	88*	78*	3	10
COc1ccc2c(c1)c1nnc(SC)nc1n2C	2	-5	44	5	-6	16	x	x	x	x	x
Cc1ccc(NC(=O)c2ccc(NC(=O)c3ccccc3)cc2)cc1C	-4	-17	-1	8	28	-5	x	x	x	x	x
CCN1CCN(c2nc(N)c([N+](=O)[O-])c(Nc3ccc(C)c(C)c3)n2)CC1	-4	-2	5	-6	1	24	x	x	x	x	x
O=C(/C=C/c1ccco1)Nc1sc2c(c1C(=O)O)CCC2	44	92*	11	84*	-10	9	91*	90*	99*	94*	92*
N/C(=N\OC(=O)c1ccco1)c1ccccc1	81*	88*	6	82*	-8	6	74*	75*	95*	90*	76*
COc1cc(NC(=O)/C=C/c2ccccc2[N+](=O)[O-])cc(OC)c1	63*	73*	27	55*	0	14	11	8	-3	0	0
CC(=O)c1ccc(Nc2ccc([N+](=O)[O-])c3nonc23)cc1	16	37	11	11	7	32	x	x	x	x	x
CC(C)(C)c1ccc(CC(=O)N2CCC2(C)C(=O)NS(=O)(=O)c2cccc(F)c2)cc1 (configuration not stated)	x	x	x	x	3	13	x	x	x	x	x
O=C(O)c1cccc(C(=O)c2cccc(C(=O)O)c2)c1	6	0	1	16	-7	8	x	x	x	x	x
